In all, about 330,000 compounds went through this assay and about 10,000 (3%) were called active.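 Rule for the calls: active = inhibition of at least 50% at 8 µM in the primary screen; inactive = the rest.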 The sample as a whole holds a higher share of actives than the screen did.

Results on 58 compounds are retold here after PubChem BioAssay AID485346 (Sanford-Burnham Center for Chemical Genomics, 2010).

The target in this assay is Protein Mdm4 (Homo sapiens) + E3 ubiquitin-protein ligase Mdm2 (Homo sapiens) (UniProt O15151+Q00987). Put plainly: disruptors of Mdm2/MdmX RING complex – cell-based, luminescence, split luciferase, SaOS-2, uHTS, primary screen (AID 485346). To be noted: SaOS-2 split-luciferase Mdm2/MdmX complementation, at 8 µM, hits give high values.
Sequence of Protein Mdm4 (Homo sapiens) + E3 ubiquitin-protein ligase Mdm2 (Homo sapiens) (O15151 whole entry, looked up): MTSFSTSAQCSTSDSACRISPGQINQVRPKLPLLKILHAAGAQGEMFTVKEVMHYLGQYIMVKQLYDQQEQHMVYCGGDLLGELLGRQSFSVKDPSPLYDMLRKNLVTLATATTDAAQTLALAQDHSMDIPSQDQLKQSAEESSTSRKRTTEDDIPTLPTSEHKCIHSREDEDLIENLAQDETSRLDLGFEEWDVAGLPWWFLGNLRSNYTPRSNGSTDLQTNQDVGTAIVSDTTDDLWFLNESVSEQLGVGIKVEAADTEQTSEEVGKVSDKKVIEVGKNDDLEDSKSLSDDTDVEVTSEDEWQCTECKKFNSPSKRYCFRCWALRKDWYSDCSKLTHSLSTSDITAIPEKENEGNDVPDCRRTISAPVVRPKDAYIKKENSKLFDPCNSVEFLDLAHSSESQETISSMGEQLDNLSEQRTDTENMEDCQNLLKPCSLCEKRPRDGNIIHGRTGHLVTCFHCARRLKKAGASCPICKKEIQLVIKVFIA
Sequence of Protein Mdm4 (Homo sapiens) + E3 ubiquitin-protein ligase Mdm2 (Homo sapiens) (Q00987 whole entry, looked up): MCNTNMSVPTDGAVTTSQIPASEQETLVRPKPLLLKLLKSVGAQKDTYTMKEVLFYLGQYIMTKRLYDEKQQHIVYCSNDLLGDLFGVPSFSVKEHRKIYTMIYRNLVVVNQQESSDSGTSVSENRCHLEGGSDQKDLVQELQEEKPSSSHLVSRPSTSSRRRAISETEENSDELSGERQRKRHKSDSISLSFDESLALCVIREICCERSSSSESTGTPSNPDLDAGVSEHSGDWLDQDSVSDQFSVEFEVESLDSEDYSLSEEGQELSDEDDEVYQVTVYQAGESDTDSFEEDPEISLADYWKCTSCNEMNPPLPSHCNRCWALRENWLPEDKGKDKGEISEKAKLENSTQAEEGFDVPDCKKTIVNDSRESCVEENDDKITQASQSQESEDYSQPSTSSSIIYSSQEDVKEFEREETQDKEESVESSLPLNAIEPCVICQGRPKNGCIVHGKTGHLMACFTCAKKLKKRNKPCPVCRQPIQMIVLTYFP
In the case of `COc1cc2c(cc1OC)CN(C(=O)c1ccc(S(=O)(=O)N3CCCCCC3)cc1)CC2`, the inhibition – broadly, the drop in the measured response relative to a control, in per cent – is 11% (inactive).

In the case of `CC(C)(C)n1nnc(CCc2nnn(C(C)(C)C)n2)n1`, the inhibition is 13.5% (inactive).

For `COc1ccc(C(=O)NC(=S)NNC(=O)CCc2ccccc2)cc1`, the inhibition is 58.1% (active). As to `COc1ccc(-c2cc(C(=O)N(C)Cc3ccc(OC)c(OC)c3OC)c3ccccc3n2)cc1OC`, the inhibition is 63.2% (active). Then `CCN(C[C@H]1N[C@@](CC)(C(=O)OC)[C@H]2C(=O)N(Cc3ccccc3)C(=O)[C@@H]12)S(=O)(=O)c1ccccc1`, with 9.24% (inactive); and `CCCCCCC12CCC(C(=O)O)(CC1)CC2`, with 11.2% (inactive); and `COC(=O)c1sccc1NC(=O)COc1ccc(Cl)cc1`, with -7.02% (inactive).

`COC(=O)[C@@H]1C[C@@]2(O)[C@@H](O)[C@@H](O)[C@@H](O)C[C@H]2N1Cc1ccc(C)s1`: the inhibition is 10.5% (inactive). Then `COc1cccc2cc(C(=O)N3CCN(C(=O)c4ccccc4)CC3)c(=O)oc12`, with 13.1% (inactive); and `CN(C)c1ccc(C(CNC(=O)c2ccc(F)cc2)c2c[nH]c3ccccc23)cc1` (stereo not drawn), with 3.11% (inactive). The same measure for `Cc1cccc(N2Cc3ccccc3C2=NC(=O)c2ccc(Cl)nc2)c1`: 1.07% (inactive). For the compound `CN(C)CCCN(C(=O)c1ccc(S(=O)(=O)N2CCCCCC2)cc1)c1nc2cc3c(cc2s1)OCCO3`, the inhibition is 52.3% (active). Then `COc1ccc2[nH]c3c(c2c1)CCN1C(=O)C(CC(=O)NCc2cccc(C(F)(F)F)c2)C[C@H](C(=O)N2CCOCC2)[C@@]31C` (stereo partly drawn), with 17.2% (inactive); and `CC1=C(C(N)=O)C(c2ccc3c(c2)OCO3)n2nc(-c3cccc(C)c3)nc2N1` (stereo not drawn), with 7.35% (inactive).

Consider `O=C1c2ccccc2C(=O)N1CCC(c1ccccc1)c1ccco1` (stereo not drawn), for which the inhibition is -4.99% (inactive). Regarding `O=C(Nc1ccccn1)C1CCN(S(=O)(=O)c2ccccc2)CC1`, the inhibition was -12.4% (inactive).

Consider `CC(C)c1ccc(NC(=O)[C@@H](NC(=O)N2CC(=O)Nc3ccccc32)C(C)C)cc1`, for which the inhibition is 46.3% (inactive).

For the compound `CS(=O)(=O)c1ccc(-c2nnn(CC(=O)Nc3ccc4c(c3)OCCO4)n2)cc1`, the inhibition is 86.1% (active).

For the compound `CN1C(=O)[C@H]2[C@@H](/C=C/c3ccccc3)N3C(=O)CN(Cc4ccc(-c5ccccc5)cc4)C(=O)[C@@]3(C)[C@H]2C1=O`, the inhibition is 22.2% (inactive). Then `Cn1c(=O)[nH]c(=O)c2c1nc(NCCCn1ccnc1)n2Cc1cccc(Br)c1`, with 34.5% (inactive); and `CCOc1ccc(/C=C2\SC(=S)N(NC(=O)c3ccncc3)C2=O)cc1OC`, with -7.45% (inactive). Then `CCN1CCCC1CNC(=O)c1cc2c(=O)n(C)c3ccccc3c2n1C` (stereo not drawn), with 18.3% (inactive); and `Cc1c(-c2ccccc2)cn2c1-c1ccc(C)n1CC2`, with -3.59% (inactive); and `COc1ccc(C2C(C#N)=C(N)Oc3cc(N)ccc32)cc1OC` (stereo not drawn), with 50.9% (active). Then `Cc1ccc(F)cc1S(=O)(=O)Nc1cccc(C(=O)N2CCCC(C(N)=O)C2)c1` (stereo not drawn), with 17.8% (inactive); and `O=C(NCCCn1ccnc1)C(=O)NCC1OCCN1S(=O)(=O)c1cc(F)ccc1F` (stereo not drawn), with -11.2% (inactive); and `O=C(OCC(=O)N1CCCCCC1)c1ccc(Cl)nc1`, with 0.359% (inactive).

Consider `CCOC(=O)C1(CCOc2ccccc2)CCN(Cc2cc(OC)c(O)cc2Cl)CC1`, for which the inhibition was 28.9% (inactive). Then `CC1=CC(C)(C)Nc2ccc(OC(=O)C(Cc3ccccc3)N3C(=O)C4CCCCC4C3=O)cc21` (stereo not drawn), with 42.7% (inactive); and `CC1(C)C=Cc2c(ccc3c2OC[C@@H](c2ccc(O)cc2O)C3)O1`, with -97.4% (inactive). Then `CCNS(=O)(=O)c1ccc(NC(=O)Nc2cccc(C(F)(F)F)c2)cc1`, with 52.6% (active); and `CSc1ccc(NC(=O)N2CC(C)OC(C)C2)cc1` (stereo not drawn), with 15% (inactive). Turning to `O=C(Cc1ccc2c(c1)CCCC2)Nc1ccccc1Cl`, the inhibition is -28.4% (inactive). The same measure for `C/C(=N\NC(=O)OC(C)(C)C)c1ccc[nH]1`: -29.2% (inactive). Then `COc1ccc(-c2nnc(NC(=O)CS(=O)(=O)c3ccc(Cl)cc3)o2)c(OC)c1`, with -3.12% (inactive). With `Nc1nc(NC(=O)/C=C/c2ccc(F)cc2)nn1-c1ccccc1`, the inhibition is 36.3% (inactive). The same measure for `COc1ccc(-c2nc3cc(C)ccn3c2NC2CCCCC2)cc1SC1CCCCC1`: 92.7% (active); for `CN(C)Cc1c(C(=O)N/N=C/c2ccccc2OCc2ccc(F)cc2)nnn1-c1nonc1N`: 14.6% (inactive); for `Cc1ccc(C(=O)C(=S)N2CCOCC2)cc1`: 10.1% (inactive). Take `CCOc1ccc(S(=O)(=O)Nc2ccc(OC)nc2)cc1`: the inhibition is -9.26% (inactive). The same measure for `COc1ccc2[nH]c3c(c2c1)CCN1C(=O)C(CC(=O)NCCc2ccccn2)C[C@H](C(=O)N2CCOCC2)[C@@]31C` (stereo partly drawn): 1.71% (inactive); for `NC(=O)Cc1nc2scc(-c3ccc(Cl)cc3)c2c(=O)[nH]1`: -0.903% (inactive). As for `O=C(CN1C(=O)c2cccnc2Oc2ccc(Cl)cc21)Nc1ccc(F)cc1`, the inhibition was 7.52% (inactive). The same measure for `Cc1cccc(NC(=O)Nc2cccc(Oc3c(F)c(F)c(F)c(F)c3F)c2)c1`: 74.3% (active); for `CC(C)c1ccc(NC(=O)C2CCCN(S(=O)(=O)c3cccnc3)C2)cc1` (stereo not drawn): 20.9% (inactive); for `Cc1ccccc1NC(=O)c1ccccc1NS(=O)(=O)c1cccc2cccnc12`: 11.2% (inactive).

Turning to `C[C@@H]1C[C@@H]2O[C@H]2/C=C\C=C\C(=O)Cc2c(Cl)c(O)cc(O)c2C(=O)O1`, the inhibition is 79.3% (active).

As for `NC(=O)c1c(NC(=O)CSc2nnc(-c3ccco3)n2N)sc2c1CCCC2`, the inhibition was 22.2% (inactive). Then `CC(C)(C)OC(=O)C[C@@H]1C/C=C\C[C@@H](CC(=O)N[C@@H](CO)Cc2ccccc2)C(=O)N2CCC[C@H]2COC1=O`, with 9.85% (inactive). The same measure for `CN1C(=O)/C(=C/c2ccco2)SC1=Nc1cccc(C(=O)O)c1`: -14.1% (inactive); for `COc1ccc(S(=O)(=O)NCCc2c[nH]c3ccccc23)cc1OC`: 6.22% (inactive). Then `CN(C)CC(O)COc1ccc(C(C)(C)c2ccc(OCC(O)CN(C)C)cc2)cc1` (stereo not drawn), with 97.5% (active); and `Cc1nc2nc(C)c(CCC(=O)N3CCN(c4ccccc4)CC3)c(C)n2n1`, with 7.55% (inactive); and `Cc1oc2cc([N+](=O)[O-])c(O)c([N+](=O)[O-])c2c1C(=O)c1ccc(Br)cc1`, with -16.1% (inactive).

On to `COC(C[C@@H](O)C[C@H](O)[C@H](C)OCc1ccccc1)OC`, for which the inhibition was -23% (inactive). On to `CC1Cc2ccccc2N1S(=O)(=O)c1cccc(C(=O)OCC(=O)N2CCOCC2)c1` (stereo not drawn), for which the inhibition is 9.37% (inactive). `CCCC[C@@H]1CN=C(N)N1CCCC`: the inhibition is 16.5% (inactive). The same measure for `Cc1cccc(-n2ncc(Cl)c(Cl)c2=O)c1`: 100% (active).
